Results published in PubChem BioAssay.
A number with no mark means an inactive call. For some assays here: Results with a measured potency or affinity are listed apart. Calls of active or inactive are those of the source. Unless noted, the rule behind the calls is not given here.

Tests used:
[1] = antimalarial activity against Dd2 strain (AID 2302;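 active = growth inhibition above 50% at the single 2 µM test dose, taken to imply half-maximal potency below 2 µM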;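 note: 0% = DMSO untreated growth and 100% = chloroquine plus artemisinin killed control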); details: P. falciparum Dd2 in RBCs, LDH growth readout, 72 h; at 2 µM; active compounds read high
[2] = HepG2 cytotoxicity, primary screen, cytotoxicity control for P. falciparum antimalarial project, cell-based, ATP luminescence (AID 2303;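 active = inhibition above 50%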;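 note: 0% = DMSO wells and 100% = digitonin-killed cells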); details: HepG2 viability, 24-48 h, at 10 µM, active compounds read high
[3] = target: L-lactate dehydrogenase (Plasmodium falciparum (isolate CDC / Honduras)) (UniProt Q27743); assay: PfLDH activity inhibition – cell lysate, 3D7 strain, counter-screen for P. falciparum growth inhibition project (AID 2304);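 note: 0% = vehicle and 100% = reference inhibitor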; details: P. falciparum 3D7 crude extract, LDH APAD/NBT absorbance; at 2 µM; active compounds read high
Chain of L-lactate dehydrogenase (Plasmodium falciparum (isolate CDC / Honduras)) (Q27743 whole entry, looked up): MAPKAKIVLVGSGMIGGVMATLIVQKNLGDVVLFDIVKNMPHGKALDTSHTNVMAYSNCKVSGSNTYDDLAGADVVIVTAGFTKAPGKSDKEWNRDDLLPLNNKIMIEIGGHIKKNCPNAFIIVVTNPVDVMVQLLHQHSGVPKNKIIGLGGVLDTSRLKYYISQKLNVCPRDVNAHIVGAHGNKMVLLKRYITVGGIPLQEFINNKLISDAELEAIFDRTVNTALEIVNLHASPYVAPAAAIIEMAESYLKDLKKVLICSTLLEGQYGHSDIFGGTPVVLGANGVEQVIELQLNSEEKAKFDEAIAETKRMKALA

[4] = inhibition of 3D7 malaria parasite growth – strain 3D7 (AID 2306);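 note: 0% = DMSO wells and 100% = chloroquine plus artemisinin control wells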; details: P. falciparum 3D7 erythrocytic growth, LDH absorbance, 72 h; at 2 µM; active compounds read high
[5] = target: Calcium-dependent protein kinase 1 (Plasmodium falciparum (isolate 3D7)) (UniProt P62344); assay: PfCDPK1 kinase inhibitors, biochemical, TCAMS library (AID 1159585; cut-off not given, nearly all actives have IC50 up to about 0.98 µM;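 note: inhibitors leave more ATP so luminescence rises with inhibition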); details: recombinant PfCDPK1, Kinase-Glo ATP depletion luminescence
Chain of Calcium-dependent protein kinase 1 (Plasmodium falciparum (isolate 3D7)) (P62344 whole entry, looked up): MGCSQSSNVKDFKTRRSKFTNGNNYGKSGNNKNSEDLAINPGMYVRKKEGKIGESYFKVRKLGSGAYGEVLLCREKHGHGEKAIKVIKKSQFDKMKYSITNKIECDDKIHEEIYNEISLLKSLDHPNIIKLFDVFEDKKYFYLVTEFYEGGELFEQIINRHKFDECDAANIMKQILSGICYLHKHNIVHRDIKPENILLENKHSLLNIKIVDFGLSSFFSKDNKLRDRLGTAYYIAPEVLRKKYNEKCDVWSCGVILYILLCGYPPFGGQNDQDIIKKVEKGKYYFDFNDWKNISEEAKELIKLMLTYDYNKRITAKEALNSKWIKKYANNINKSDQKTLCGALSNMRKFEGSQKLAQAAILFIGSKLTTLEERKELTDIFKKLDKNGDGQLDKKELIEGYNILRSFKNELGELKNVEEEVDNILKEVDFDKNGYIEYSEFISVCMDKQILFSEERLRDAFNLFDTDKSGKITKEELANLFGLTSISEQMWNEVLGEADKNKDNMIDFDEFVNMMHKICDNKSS

[6] = target: Plasmodium falciparum protein kinase 6 (PK6, PF3D7_1337100) (UniProt Q8IDW1); assay: PfPK6 kinase inhibitors, biochemical, TCAMS library (AID 1159586); details: recombinant PfPK6, Kinase-Glo ATP depletion luminescence
Chain of Plasmodium falciparum protein kinase 6 (PK6, PF3D7_1337100) (Q8IDW1 1-305): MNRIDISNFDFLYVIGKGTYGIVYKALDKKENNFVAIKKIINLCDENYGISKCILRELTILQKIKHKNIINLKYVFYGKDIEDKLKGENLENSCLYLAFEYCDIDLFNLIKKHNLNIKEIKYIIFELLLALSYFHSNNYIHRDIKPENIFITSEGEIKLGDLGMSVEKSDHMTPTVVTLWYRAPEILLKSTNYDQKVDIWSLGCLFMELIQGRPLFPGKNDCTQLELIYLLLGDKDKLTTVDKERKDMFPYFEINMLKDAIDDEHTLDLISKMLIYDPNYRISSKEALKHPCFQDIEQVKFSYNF

[7] = target: Protein kinase 7 (PK7), Plasmodium falciparum 3D7 (PF3D7_0213400) (UniProt Q7YTF7); assay: inhibition of Plasmodium PK7 catalytic activity – biochemical, TCAMS antimalarial set, Kinase-Glo luminescence (AID 1159587); details: recombinant PfPK7, Kinase-Glo ATP depletion luminescence
Chain of Protein kinase 7 (PK7), Plasmodium falciparum 3D7 (PF3D7_0213400) (Q7YTF7 1-343): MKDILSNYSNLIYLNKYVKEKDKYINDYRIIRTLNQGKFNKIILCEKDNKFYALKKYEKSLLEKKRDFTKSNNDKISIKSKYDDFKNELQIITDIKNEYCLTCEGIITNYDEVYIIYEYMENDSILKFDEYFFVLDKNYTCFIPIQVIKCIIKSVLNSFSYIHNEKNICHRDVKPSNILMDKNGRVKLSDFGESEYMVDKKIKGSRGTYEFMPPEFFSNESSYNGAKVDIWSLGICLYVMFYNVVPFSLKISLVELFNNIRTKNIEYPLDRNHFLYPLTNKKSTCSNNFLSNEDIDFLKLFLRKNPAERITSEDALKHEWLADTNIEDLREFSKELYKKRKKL

[8] = target: Calcium-dependent protein kinase 4 (Plasmodium falciparum (isolate 3D7)) (UniProt Q8IBS5); assay: PfCDPK4 kinase inhibitors, biochemical, TCAMS library (AID 1159588; cut-off not given, nearly all actives have IC50 up to about 0.91 µM); details: recombinant PfCDPK4, Kinase-Glo ATP depletion luminescence
Chain of Calcium-dependent protein kinase 4 (Plasmodium falciparum (isolate 3D7)) (Q8IBS5 whole entry, looked up): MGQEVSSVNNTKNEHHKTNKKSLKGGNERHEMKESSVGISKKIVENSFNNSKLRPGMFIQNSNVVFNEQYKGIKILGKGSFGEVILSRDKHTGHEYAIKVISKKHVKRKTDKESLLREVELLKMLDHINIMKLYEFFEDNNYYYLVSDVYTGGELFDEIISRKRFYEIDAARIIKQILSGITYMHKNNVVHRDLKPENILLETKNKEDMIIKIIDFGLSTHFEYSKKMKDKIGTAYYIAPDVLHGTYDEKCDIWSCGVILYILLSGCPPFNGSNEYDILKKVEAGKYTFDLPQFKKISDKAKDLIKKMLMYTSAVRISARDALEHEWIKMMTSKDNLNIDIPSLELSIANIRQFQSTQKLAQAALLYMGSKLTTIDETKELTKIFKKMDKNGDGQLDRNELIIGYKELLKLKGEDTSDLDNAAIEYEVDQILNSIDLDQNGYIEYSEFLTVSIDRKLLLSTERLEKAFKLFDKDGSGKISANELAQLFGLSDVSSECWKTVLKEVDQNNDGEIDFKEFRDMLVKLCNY

Compound	growth inhibition [1]	inhibition [2]	inhibition [3]	growth inhibition [4]	outcome [5]	outcome [6]	outcome [7]	outcome [8]
Cc1ccc(Cc2c(C)nc3nc(N)nc(N)c3c2C)cc1	1%	60% (active)	5%	93% (active)	inactive	inactive	inactive	inactive
O=[N+]([O-])c1cccc(CNC2CCN(Cc3ccc4ccccc4c3)CC2)c1	22%	12%	-3%	100% (active)	inactive	inactive	inactive	inactive
CC(=O)Nc1ccc(Nc2cc(C)nc(Nc3ccc(NC(C)=O)cc3)n2)cc1	65% (active)	4%	-2%	99% (active)	inactive	inactive	inactive	inactive
CC1(C)[C@H]2CC[C@@H](CNc3nc(NCCc4cnc[nH]4)nc(Nc4ccc(Oc5ccccc5)cc4)n3)[C@@H]1C2	86% (active)	2%	3%	99% (active)	inactive	inactive	inactive	inactive
O=C(Nc1ccc(OC(F)(F)F)cc1)NC1CCN(c2ccnc3ccccc23)C1 (stereo not given)	89% (active)	25%	1%	101% (active)	inactive	inactive	inactive	inactive
O=C(O)CNCC(O)c1ccccc1 (stereo not given)	-5%	7%	-5%	96% (active)	inactive	inactive	inactive	inactive
CCOc1cc2ncnc(Nc3ccc(OCc4ccccc4F)c(Cl)c3)c2cc1OCC	74% (active)	4%	-2%	101% (active)	inactive	inactive	inactive	inactive
CCc1c(CCNCCCCCCNCCc2ccc(Br)cc2)ccc(OC)c1OC	14%	100% (active)	0%	99% (active)	inactive	inactive	inactive	inactive
COc1cc2nccc(Nc3ccc(OCc4ccccc4)cc3)c2cc1OC	99% (active)	35%	1%	101% (active)	inactive	inactive	inactive	inactive
CCNc1cc(C)nc(Nc2ccc(NC(=O)Cc3ccc(OC)cc3)cc2)n1	47%	30%	-1%	101% (active)	inactive	inactive	inactive	inactive
Cc1cc(C(=O)OCC(N)=O)c(C)n1-c1ccc(F)cc1	96% (active)	-12%	1%	97% (active)	inactive	inactive	inactive	inactive
COc1ccc2nccc(NN=Cc3cccnc3)c2c1	84% (active)	-1%	-6%	100% (active)	inactive	inactive	inactive	inactive
CCCCCN1CCCN(Cc2cccc(NC(=O)c3ccc4ccccc4c3)c2)CC1	16%	27%	-5%	86% (active)	inactive	inactive	inactive	inactive
CC(C)(C)n1nnnc1C(c1cccnc1)N(Cc1ccccc1)Cc1ccc(Cl)cc1 (stereo not given)	17%	0%	-1%	96% (active)	inactive	inactive	inactive	inactive
Nc1nc(N)c2cc(NC(=O)c3ccc(Cl)c(Cl)c3)ccc2n1	83% (active)	100% (active)	1%	100% (active)	inactive	inactive	inactive	inactive
COc1ccc(C[C@@H](N)C(=O)N[C@H]2[C@@H](O)[C@H](n3cnc4c(N(C)C)ncnc43)O[C@@H]2CO)cc1	100% (active)	99% (active)	0%	101% (active)	inactive	inactive	inactive	inactive
CN(CCCc1c[nH]c2ccccc12)CC1CCN(C(=O)/C=C/c2ccc(Cl)c(Cl)c2)CC1	25%	37%	-1%	99% (active)	inactive	inactive	inactive	inactive
O=C(Nc1cccc(CN2CCCN(Cc3cccc(O)c3)CC2)c1)c1ccc(-c2ccccc2)cc1	66% (active)	28%	3%	101% (active)	inactive	inactive	inactive	inactive
CCC(N)(C#Cc1ccc(-c2c(C)[nH]c(C)c(Br)c2=O)cc1)CC	96% (active)	0%	-1%	97% (active)	inactive	inactive	inactive	inactive
COc1ccc2nccc([C@@H](O)CN3CCC(NCc4cc5ccc(Cl)cc5[nH]4)CC3)c2c1	61% (active)	30%	4%	99% (active)	inactive	inactive	inactive	inactive

Compound	growth inhibition [1]	inhibition [2]	inhibition [3]	growth inhibition [4]	outcome [5]	outcome [6]	outcome [7]	outcome [8]
Cc1cc(N[C@@H](CC(C)C)C(=O)Nc2ccccc2)nc(NCCc2ccc(F)cc2)n1	94% (active)	8%	4%	101% (active)	inactive	inactive	inactive	inactive
CC(CN(C)C)C(=O)Nc1ccc(-c2ccc(-c3nc4ccccc4[nH]3)s2)cc1 (stereo not given)	86% (active)	14%	5%	100% (active)	inactive	inactive	inactive	inactive
CCCCCOc1ccc(C(=NC)N(CCCCC)CCCCC)c2ccccc12	80% (active)	70% (active)	3%	96% (active)	inactive	inactive	inactive	inactive
CCCCC(CC)CN1C(=O)C(c2ccccc2)(c2ccccc2)N=C1N (stereo not given)	98% (active)	32%	4%	94% (active)	inactive	inactive	inactive	inactive
COc1ccc(S(=O)(=O)N2CCCc3ccc(Br)cc32)cc1N1CCN(C(=O)C(Cl)(Cl)Cl)CC1	93% (active)	23%	2%	97% (active)	inactive	inactive	inactive	inactive
O=C1COC2(CN1C1CCN(Cc3ccc(O)cc3Cl)C1)c1ccccc1-c1ccccc12 (stereo not given)	70% (active)	10%	-1%	82% (active)	inactive	inactive	inactive	inactive
Cc1noc(C)c1-c1cccc(C(=O)NC2CCN(CCNC(=O)C(c3ccccc3)c3ccccc3)CC2)c1	74% (active)	27%	5%	85% (active)	inactive	inactive	inactive	inactive
COc1ccccc1CNC(=O)C(=O)Nc1c(-c2ccccc2)[nH]c2ccccc12	91% (active)	0%	-2%	99% (active)	inactive	inactive	inactive	inactive
Cc1cccc2[nH]c(-c3ccc(-c4cccc(NC(=O)c5cnn6cccnc56)c4)cc3)nc12	29%	100% (active)	-4%	91% (active)	inactive	inactive	inactive	inactive
COc1ccc(N2CCN(CCCCNC(=O)c3ccc(NC(=O)c4cc(C(F)(F)F)cc(C(F)(F)F)c4)cc3)CC2)c(OC)c1	99% (active)	30%	2%	100% (active)	inactive	inactive	inactive	inactive
Cc1ccc(NC(=O)Nc2ccccc2)cc1-c1ccc(C(=O)Nc2ccncc2)cc1	52% (active)	67% (active)	0%	99% (active)	inactive	inactive	inactive	inactive
O=[N+]([O-])c1cccc(CNCC2CCN(Cc3ccc(Cl)c(Cl)c3)CC2)c1	41%	9%	4%	101% (active)	inactive	inactive	inactive	inactive
O=C(/C=C/c1ccc(Cl)c(Cl)c1)NCCCCCN1CCCN(C(=O)Nc2ccc(F)c(F)c2)CC1	-1%	26%	-2%	102% (active)	inactive	inactive	inactive	inactive
CCN(CCCN1CCCCC1)c1cc(C)nc(Nc2cc(C(F)(F)F)ccc2C)n1	41%	35%	-2%	96% (active)	inactive	inactive	inactive	inactive
CCNc1cc(C(=O)N[C@@H](Cc2ccccc2)[C@H](O)CNC(C)(C)Cc2ccccc2)cc(N2CCCC2=O)c1	78% (active)	1%	3%	99% (active)	inactive	inactive	inactive	inactive
NC(N)=Nc1ccc(Cc2ccc(N=C(N)N)cc2)cc1	94% (active)	35%	-1%	93% (active)	inactive	inactive	inactive	inactive
CCNc1cc(C(=O)N[C@@H](Cc2ccccc2)[C@H](O)CNC(C)(C)CCCC(C)C)cc(N2CCCC2=O)c1	81% (active)	-12%	-1%	100% (active)	inactive	inactive	inactive	inactive
CCNc1cc(C(=O)N[C@@H](Cc2ccccc2)[C@H](O)CNC(C)(C)CCCC(C)C)c(F)c(N2CCCS2(=O)=O)c1	97% (active)	-2%	-4%	98% (active)	inactive	inactive	inactive	inactive
CC1CC(NCCCNc2cc(=O)c3ccccc3[nH]2)c2cc(Cl)c(Cl)c(Cl)c21 (stereo not given)	69% (active)	0%	3%	100% (active)	inactive	inactive	inactive	inactive
CN(C)c1cccc2c(S(=O)(=O)Nc3cccc(CCN4CCC(N5CCCCC5)CC4)c3)cccc12	54% (active)	41%	-2%	98% (active)	inactive	inactive	inactive	inactive
